# OPRM1-OPRD1 ag: OPRM1-OPRD1 heterodimerization agonism; P35372+P41143; activation, % at 9.3 µM; 340,000 compounds, 0.3% hits; cells, luminescence; AID 504326; in the data active = activation above about 18%;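 note: 0% = vehicle-treated cells and 100% = reference agonist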
# OPRM1-OPRD1 inv: inverse agonists of human mu-delta opioid receptor heterodimerization | inhibition, % at 9.3 µM | P35372+P41143 | AID 504357 | cell-based MOR-DOR heterodimer luminescence, inverse agonism | 340,000 compounds, 0.21% hits; in the data active = inhibition above about 22%, passing the limit was not always enough;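 note: 0% = cells with DMSO and 100% = wells without cells with DMSO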
# HTR5A inv ctr: HTR5A inverse agonism, opioid heterodimer counter-screen | inhibition, % at 9.3 µM | HTR5A cell line, luminescence | 340,000 compounds, 0.083% hits | P47898; in the data active = inhibition mostly above about 23%, no sharp cut-off; inactive = mostly below about 18%;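 note: 0% = cells with DMSO and 100% = no-cell wells with DMSO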
# Target sequence (P47898 whole entry, looked up): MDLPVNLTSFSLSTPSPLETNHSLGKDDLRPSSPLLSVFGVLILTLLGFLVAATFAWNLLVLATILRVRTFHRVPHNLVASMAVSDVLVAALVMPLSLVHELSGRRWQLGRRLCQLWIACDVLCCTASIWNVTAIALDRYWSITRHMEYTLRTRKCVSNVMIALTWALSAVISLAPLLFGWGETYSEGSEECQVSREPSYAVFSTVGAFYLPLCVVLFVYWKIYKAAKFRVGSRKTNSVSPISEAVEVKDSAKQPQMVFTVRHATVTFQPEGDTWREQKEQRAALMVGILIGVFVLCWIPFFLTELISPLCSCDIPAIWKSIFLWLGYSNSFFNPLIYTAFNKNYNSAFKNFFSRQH
# HTR5A ag: activates human HTR5A in OPRM1-OPRD1 agonist counter-screen; 340,000 compounds, 0.61% hits; P47898; activation, % at 9.3 µM; HTR5A agonist assay, luminescence, cell-based; AID 504692; in the data active = activation mostly above about 9.5%, no sharp cut-off; inactive = mostly below about 7.6%;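 note: 0% = cells with vehicle only and 100% = reference agonist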
# OPRM1-D1 inv cf: OPRM1-OPRD1 heterodimer inverse agonism, confirmation; 580 compounds, 20% hits; inhibition, % at 9.3 µM; shares compounds with OPRM1-OPRD1 inv; cells expressing OPRM1/OPRD1 heterodimer, luminescence; in the data active = inhibition above about 32%;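 note: 0% = cells with DMSO and 100% = wells lacking cells with DMSO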
# HTR5A inv ctr2: counter-screen for OPRM1-OPRD1 inverse agonists: human HTR5A inverse agonism; 580 tested, under 10 active; shares compounds with OPRM1-OPRD1 inv; inhibition, % at 9.3 µM; AID 504914; HTR5A-expressing cells, luminescence; call rule not given here;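 note: 0% = cells with DMSO and 100% = no-cell wells with DMSO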
# Numbers without * were called inactive; i = inactive; / = no result shown. Rows were chosen to be rich in hits. Some 1.1% of all compounds tested hit in one or more screens of this group.
SMILES,OPRM1-OPRD1 ag,OPRM1-OPRD1 inv,HTR5A inv ctr,HTR5A ag,OPRM1-D1 inv cf,HTR5A inv ctr2
O=S(=O)(N/N=C\c1ccccc1O)c1ccc(Cl)cc1,-2,8,-9,3,/,/
CC(C)(C)c1cc(CCC(=O)N2CCC2)cc(C(C)(C)C)c1O,1,-3,5,-2,/,/
O=C1c2ccccc2-c2nc3ccccc3nc21,-16,79*,10,-6,-437,-10
O=C(CCOc1ccccc1)OCC(=O)c1cc2ccccc2o1,-9,37*,10,-4,-14,28
COc1ccccc1C(CC(=O)Nc1ccc(Cl)cc1)c1ccc(OC(C)C)cc1 (stereo not drawn),1,-9,-6,3,/,/
CCOc1ccc(C2CC(c3ccccc3C)n3nc(N)nc3N2)cc1 (stereo not drawn),-2,8,-5,2,/,/
CCOC(=O)/C(=C\c1ccccc1)C(=O)c1cc(C(C)=O)c(Nc2ccccc2)s1,1,-4,-4,3,/,/
CSc1nnc2c(n1)OC1(Nc3ccccc3-2)C(=O)Nc2ccccc21 (stereo not drawn),-11,53*,-1,-5,-21,-6
O=C(Cn1ncc2c1-c1ccccc1OC2)Nc1cccc(Cl)c1,4,-22,-27,9,/,/
CCOC(=O)NC1c2ccccc2Oc2ccccc21,-2,12,-2,6,/,/
O=CN1Cc2[nH]c3ccccc3c2N(c2ccc(Cl)cc2)C1=O,-9,44*,-8,3,16,-3
N#Cc1c(C(F)(F)F)cc(-c2ccccc2)[nH]c1=O,-1,8,1,0,/,/
O=C1Nc2ccc(Cl)cc2C12Nc1ccccc1-c1nnc(SCc3ccccc3F)nc1O2 (stereo not drawn),-9,50*,4,2,i,-3
O=C(CNC(=O)c1ccc(Br)o1)NNC(=O)c1n[nH]c(=O)c2ccccc12,-4,19,-7,3,/,/
O=C(Nc1ccc(Cl)cn1)c1ccc2c(Cl)c3c(nc2c1)CCC3,1,-7,-19,4,/,/
CCOc1ccc2c(c1)/C(=N/N1C(=O)c3ccccc3C1=O)C(=O)N2,-7,42*,19,-7,-7,7
Cc1cccc(C)c1NC(=S)NNc1ncc(C(F)(F)F)cc1Cl,-5,32*,17,-3,-49,-11
CC(C)c1ccc(NC2(C#N)C(=O)Nc3ccccc32)cc1 (stereo not drawn),-10,59*,3,-3,-13,-19
Oc1c(Cl)cc(Cl)c2cccnc12,8,-40,24,-9,/,/
CC1CCN(C(=O)CN2C(=O)C(=O)c3ccccc32)CC1,-5,29*,1,0,13,5
Cc1ccc2c(c1)/C(=N/N1C(=O)c3ccccc3C1=O)C(=O)N2,-5,28*,7,-2,5,14
CN(C)c1nc(=NCc2ccco2)ss1,-13,66*,22,-6,-72,-49
Cc1cnn(CCC(=O)NNC(=S)Nc2ccc(F)cc2)c1,-6,31*,8,-3,40*,1
COc1ccc(CN2C(=O)C(CC(C)C)Nc3ncnc(N4CCN(c5ccccn5)CC4)c32)cc1 (stereo not drawn),2,-14,13,-1,/,/
CCOC(=O)N1C2C=C(C)[C@@H]2[C@@H]2CC(=O)N21 (stereo partly drawn),-4,20,11,0,/,/
SMILES,OPRM1-OPRD1 ag,OPRM1-OPRD1 inv,HTR5A inv ctr,HTR5A ag,OPRM1-D1 inv cf,HTR5A inv ctr2
Cn1nnc(NC(=S)NC(=O)c2cccc3c(Cl)cccc23)n1,-6,31*,15,-4,-13,16
CCCCCCC[C@@H](C/C=C/CCC(=O)N(C)C/C(=C/Cl)C/C(=C\C(=O)N1CC(OC)=CC1=O)OC)OC,-8,39*,-1,0,-22,-120
Cc1ccc(OCc2cc(C(=O)N3CCN(C)C[C@@H]3c3ccccc3)no2)cc1C,-2,9,2,-1,/,/
CC(=O)C(Sc1nc(N(C)C)nc(N(C)C)n1)C(=O)Nc1ccccc1 (stereo not drawn),1,-5,-4,-2,/,/
CCNC(=S)NNC(=O)CSc1nc2ccccc2n1C,-8,38*,7,-3,-15,17
CCCNC(=O)c1nnsc1S(=O)(=O)c1ccc(Cl)cc1,-6,32*,11,-4,12,-5
CC(=O)Nc1ccc(NC(=O)CCC(=O)OCC(=O)c2cccc([N+](=O)[O-])c2)cc1,-11,71*,30,-12,-12,-18
O=C(C[n+]1ccccc1)NNc1ccccc1,-6,33*,-21,0,24,-16
O=C(CC1(O)C(=O)Nc2ccccc21)c1cccnc1 (stereo not drawn),-9,52*,5,0,-41,-3
COc1ccc(C(=O)C(CCCCC(CN(C)C)C(=O)c2ccc(OC)cc2)CN(C)C)cc1 (stereo not drawn),0,0,-4,-2,/,/
CCOC(=O)N1CCN(C(=O)C2CCN(S(=O)(=O)N(CC)CC)CC2)CC1,0,1,6,1,/,/
COc1ccc(OC)c(S(=O)(=O)N(C)CC(=O)N2CCN(c3ccc(F)cc3)CC2)c1,0,-3,6,-2,/,/
O=C(COc1ccccc1[N+](=O)[O-])Nc1ccccc1N1CCCC1,7,-53,9,-3,/,/
CC/C(C)=N\N=C\c1c(O)n(CC)c2cc(C3=NNC(=O)CC3)ccc12,-7,31*,21,-5,50*,15
Cc1cccc[n+]1CC(=O)c1ccc2c(c1)OCCO2,-1,5,-2,1,/,/
Cc1ccc(OCCCn2cc(C#N)c3ccccc32)cc1,3,-13,-14,1,/,/
COc1ccc(C2Nc3ccccc3C(=O)N2c2ccccc2)cc1COc1ccccn1 (stereo not drawn),-2,9,11,5,/,/
Cc1ccc(OCCCN2C(=O)C(=O)c3cccc(C)c32)cc1,-8,45*,3,-1,12,5
O=C(COC(=O)c1ccccn1)c1cccc(Br)c1,-7,37*,17,-2,14,9
Cc1cc(Br)ccc1N=C1C(=O)Nc2ccccc21,-10,50*,15,-4,14,8
O=C(CCN1C(=O)C2C3CC(C(Br)C3Br)C2C1=O)OCC(=O)c1cccc([N+](=O)[O-])c1 (stereo not drawn),-3,21*,18,1,38*,15
CCOc1ccc2noc3c2c1C(=O)c1ccccc1-3,11,-63,9,-5,/,/
COc1ccc(CCNC(=O)CC2Oc3ccc(Cl)cc3NC2=O)cc1OC (stereo not drawn),-2,10,5,-2,/,/
CCOC(=O)C1(CC2CC2)CCN(Cc2cn[nH]c2-c2ccccc2)CC1,-2,8,5,-2,/,/
O=C(C1CCN(CCCc2ccccc2)CC1)N(CCc1ccccc1)Cc1ccccc1,3,-17,4,-3,/,/
O=C(CSc1ncn[nH]1)Nc1ncc(C(F)(F)F)cc1Cl,0,3,-5,2,/,/
